# Screens deposited in PubChem by National Center for Advancing Translational Sciences (NCATS).
# Nrf2 inh – inhibitors of Nrf2 signaling. A549 ARE-Fluc reporter, luciferase luminescence, 18-24 h. Potency, µM (titrated, usually from 46 µM), for the others: at the top dose activity change, negative = inhibition, actives largely listed as inhibitors. 360,000 tested, 2.1% active; also: % is scaled to controls: 0 for no effect and ±100 for the full control effect; nearly all actives have a fitted effect of over 60% in size
#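 Cells were seeded and rested 2 h, then exposed to compounds for 18-24 h. CellTiter-Fluor was read first as a viability measure. BugLite was added 15 min before the final luminescent read of ARE-luciferase activity in A549 cells.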
# TrxR1 substrate – is turned over as a substrate by rat TrxR1; O89049; AID 588456; purified TrxR1 substrate turnover, NADPH consumption readout; Potency, µM (series often up to 114 µM), for inactives: at the highest dose activity change, negative = substrate turnover; 390,000 tested, 0.01% active; also: % is scaled to controls: 0 for no effect and ±100 for the full control effect; nearly all actives have a fitted effect of over 50% in size
#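 Rat TrxR1, dispensed at 90 nM, was prereduced with 400 uM NADPH (final) for 5 min at ~22 deg C, then incubated with compound 15 min before 400 uM selenite. A first-read NADPH fluorescence drop versus no-compound background flagged substrates.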
# A549 tox – counter-screen for Nrf2 inhibitors: cytotoxicity in A549 cells; A549 ARE-Fluc cells, CellTiter-Fluor viability, 18-24 h; Potency, µM (highest dose often 46 µM), without a hit: at the top dose activity change, negative = cytotoxicity, usual class: inhibitors; 390,000 tested, 0.16% active; also: % is scaled to controls: 0 for no effect and ±100 for the full control effect
#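 A549 ARE-Fluc cells in 5% FBS OPTI-MEM, 5000 cells/well, rested 2 h then exposed to compounds in concentration-response for 18-24 h at 37 °C. Viability by CellTiter-Fluor fluorescence (Ex 405/Em 525) after 30 min; luciferase luminescence (BugLite, 15 min, RT) read afterwards.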
# TrxR1 inh – blocks rat thioredoxin reductase 1 | AID 588453 | O89049 | 390,000 tested, 1% active | Potency, µM (highest dose often 114 µM), without a hit: top-dose activity change, negative = inhibition, hits mostly inhibitors | recombinant rTrxR1, NADPH fluorescence consumption, selenite substrate; also: % is scaled to controls: 0 for no effect and ±100 for the full control effect; nearly all actives have a fitted effect of over 65% in size
#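 Rat TrxR1 (90 nM in the dispensed reagent) was pre-reduced with 400 uM NADPH for 5 min at room temperature, then incubated with compound for 15 min. After 400 uM selenite was added, NADPH fluorescence (Ex 340/Em 450 nm) was followed for 8 min.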
# GALK inhibitor – blocks human galactokinase activity; P51570; Purified GALK, Kinase-Glo residual ATP luminescence; Potency, µM (series often up to 57.5 µM), for inactives: at the top dose activity change, negative = inhibition, usual class: inhibitors; 270,000 tested, 0.007% active; AID 1868; also: % is scaled to controls: 0 for no effect and ±100 for the full control effect
# Target sequence (P51570 whole entry, looked up): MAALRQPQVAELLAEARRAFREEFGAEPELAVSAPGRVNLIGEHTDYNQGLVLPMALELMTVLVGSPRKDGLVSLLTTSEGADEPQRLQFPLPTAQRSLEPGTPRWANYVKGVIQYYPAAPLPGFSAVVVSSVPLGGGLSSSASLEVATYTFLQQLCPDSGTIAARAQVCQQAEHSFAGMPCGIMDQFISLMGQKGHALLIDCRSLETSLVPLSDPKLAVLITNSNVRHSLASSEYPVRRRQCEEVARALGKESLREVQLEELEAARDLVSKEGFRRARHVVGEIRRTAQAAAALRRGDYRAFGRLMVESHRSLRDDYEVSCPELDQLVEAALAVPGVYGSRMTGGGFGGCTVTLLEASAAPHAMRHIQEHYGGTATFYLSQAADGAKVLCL
#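 Galactose (100 uM) and ATP (35 uM) were turned over by 5 nM GALK for 1 h at RT. Kinase-Glo Plus then converted the remaining ATP into a luminescent signal.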
# Nrf2 ARE act – activators of Nrf2 (ARE) signaling; AREc32 ARE-luciferase reporter (MCF7-derived line), luminescence, 24 h; Potency, µM (top dose mostly 46.1 µM), for the others: at the top dose activation, usual class: activators; 410,000 tested, 0.31% active; also: % of control where 0% means no effect; nearly all actives have a fitted effect of over 65% in size
#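 Quantitative high-throughput format: AREc32 reporter cells, 1000 per well, received compound by pin transfer and were incubated 24 hr at 37 deg C, 5% CO2, before Steady-Glo luminescence detection.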
# Numbers without * were called inactive; ? = inconclusive; · = no result given; ! = a repeat was not active; [ ] = another dose, or the depositor's remark. Most compounds without a hit are left out; they make up all but 3% or so of the library. Calls follow the shape of the dose curve; as a rule, active = well fitted curve in the direction sought with a large enough effect; inconclusive = small, poorly fitted or top-dose-only effect, or another doubt; inactive = no such curve, though single readings can be large; an effect the other way counts as inactive or inconclusive. Potency is read from the fitted curve at half-maximal effect.
SMILES,Nrf2 inh,TrxR1 substrate,A549 tox,TrxR1 inh,GALK inhibitor,Nrf2 ARE act
O=C(C1=C[C@@H](C2CCCCC2)C[C@@H](OCc2ccc(CO)cc2)O1)N1CCN(Cc2ccc3c(c2)OCO3)CC1,?,-2%,-20%,11%,-2%,4%
COc1ccc(C(Nc2ccccn2)c2oc(CO)cc(=O)c2O)cc1 (stereo not given),7%,6%,0%,8.9µM*,1%,1%
O=C(CCl)Nc1cccc(S(=O)(=O)NC2=NCCCCC2)c1,21µM*,-5%,-1%,18µM*,·,?
COc1ccc(NC2=CC(c3ccc(OC)c(OC)c3)N(c3ccc(OC)cc3)C2=O)cc1 (stereo not given),-10%,-10%,12%,?,·,4%
CCOC(=O)C1=C(c2ccccc2)N=c2s/c(=C\c3ccc(O)cc3)c(=O)n2C1c1cccs1 (stereo not given),16µM*,-1%[57.1 µM],?,10%[57.1 µM],-1%,-1%
CCc1ccc(OCC(=O)NC(Cc2c[nH]c3ccccc23)C(=O)O)cc1 (stereo not given),2%,10%,-2%,13%,·,1%
Oc1c(Br)cc(Br)cc1/C=N/c1nccs1,?,-6%,6%,35µM*,·,?
O=[N+]([O-])c1c(Nc2ccccn2)cc(Cl)c2nonc12,?,-12%,18µM*,1.3µM*,·,-3%
O=C1C=C(C#Cc2ccc(Oc3ccccc3)cc2)C[C@@H](c2ccc(F)cc2)C1,·,·,·,·,·,25%
COc1ccc2nc(N3C(=O)C(O)=C(C(=O)c4ccco4)C3c3ccc(C)o3)sc2c1 (stereo not given),?,-8%[57.1 µM],?,-25%[57.1 µM],·,11%
Cc1ccc(NC(=O)c2ccc(NS(=O)(=O)/C=C/c3ccccc3)cc2)nc1,21µM*,-8%,-7%,16%,-4%,2%
CNC(=O)C1CCC(Cn2c(=O)c3sccc3n(CC(=O)Nc3ccc(C)c(C)c3)c2=O)CC1 (stereo not given),23µM*,-4%[57.1 µM],-17%,0%[57.1 µM],·,0%
C/C(=N\NC(=O)c1nnn(-c2nonc2N)c1CN(C)c1ccccc1)c1ccccc1O,8.2µM*,-4%,-18%,7%,6%,-1%
O=S(=O)(NCC1CCCO1)c1ccc(-c2ccc(S(=O)(=O)NCC3CCCO3)cc2)cc1 (stereo not given),1.3µM*,-3%[57.1 µM],2%,12%[57.1 µM],-2%,1%
Clc1ccc(-c2nc3cnccn3c2Nc2ccc3c(c2)OCO3)cc1,23µM*,8%[57.1 µM],?,2%[57.1 µM],0%,-1%
COc1cc(NC(=O)CN2C(=O)NC(c3ccccc3)(c3ccccc3)C2=O)c(C)cc1[N+](=O)[O-],29µM*,-8%,-17%,2%,0%,6%
CCOc1ccccc1NC(=O)c1cnc2n(c1=O)CCS2,-23%,4%,-5%,-2%,3%,0%
O=c1c2ccccc2c(-c2ccc(O)cc2)nn1-c1cccc(C(F)(F)F)c1,23µM*,-18%,-2%,-18%,1%,-2%
CC(C)(C)C1CCc2c(sc(NC(=O)c3ccc(Cl)cc3)c2C(=O)NCc2ccco2)C1 (stereo not given),15%,13%,0%,2%,·,-1%
CCOc1ccccc1NC(=O)c1cnc(N2CCOCC2)c2ccccc12,·,-7%[57.1 µM],-2%,-14%[57.1 µM],·,5%
O=C(Cn1cnc2onc(-c3ccc(F)cc3)c2c1=O)Nc1cccc(C(F)(F)F)c1,23µM*,-8%,-25%,32%,·,1%
Cc1oc2cc3oc(=O)c(CC(=O)N4CCCCC4)c(C)c3cc2c1C,12%,-1%,-2%,2%,·,-1%
Cc1cccc(N2C(=O)CSC23C(=O)N(CC(=O)NCc2ccccc2Cl)c2ccccc23)c1 (stereo not given),-27%,-13%,-13%,-17%,·,0%
CCOc1cc(CNCc2ccc(C(=O)O)cc2)ccc1OC,6%,-19%[57.1 µM],-1%,-38%,1%,-1%
Cn1c(CSCc2ccc(F)cc2)nnc1SCC(=O)Nc1nccs1,18µM*,4%[57.1 µM],?,7%[57.1 µM],5%,2%
O=C(N/N=C\c1ccco1)Nc1cccc(Cl)c1,?,-1%[57.1 µM],-8%,10%[57.1 µM],-3%,5µM*
